Assay outcomes (PubChem)
Six1-Eya2 inh: inhibitors of human Six1/Eya2 interaction; Q15475+O00167; AlphaScreen GST-Six1/His-Eya2 binding, biochemical; active compounds read low; activity change, % (concentration not given with the values); 360,000 compounds, 0.56% hits; AID 651725; in the data active = activity change below about -65%; inconclusive = mostly about -30% to -63%
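GST-Six1 + His-Eya2 (5X stock: 250/500 nM); Tris pH 8.0, 300 mM NaCl, 0.05% BSA, 0.02% Tween 20; GSH donor/Ni acceptor beads; 1 h 37 °C dark; AlphaScreen readout.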
TDP1 block: TDP1 (human) enzyme inhibition. Q9NUW8. recombinant TDP1, AlphaScreen DNA substrate cleavage. Potency, µM (top dose mostly 130 µM), for the others: at the highest dose activity change, negative = inhibition, usual class: inhibitors. 350,000 compounds, 0.28% hits; also: potency is read from the fitted curve at half-maximal effect; nearly all actives have a fitted effect of over 40% in size
Target sequence (Q9NUW8 whole entry, looked up): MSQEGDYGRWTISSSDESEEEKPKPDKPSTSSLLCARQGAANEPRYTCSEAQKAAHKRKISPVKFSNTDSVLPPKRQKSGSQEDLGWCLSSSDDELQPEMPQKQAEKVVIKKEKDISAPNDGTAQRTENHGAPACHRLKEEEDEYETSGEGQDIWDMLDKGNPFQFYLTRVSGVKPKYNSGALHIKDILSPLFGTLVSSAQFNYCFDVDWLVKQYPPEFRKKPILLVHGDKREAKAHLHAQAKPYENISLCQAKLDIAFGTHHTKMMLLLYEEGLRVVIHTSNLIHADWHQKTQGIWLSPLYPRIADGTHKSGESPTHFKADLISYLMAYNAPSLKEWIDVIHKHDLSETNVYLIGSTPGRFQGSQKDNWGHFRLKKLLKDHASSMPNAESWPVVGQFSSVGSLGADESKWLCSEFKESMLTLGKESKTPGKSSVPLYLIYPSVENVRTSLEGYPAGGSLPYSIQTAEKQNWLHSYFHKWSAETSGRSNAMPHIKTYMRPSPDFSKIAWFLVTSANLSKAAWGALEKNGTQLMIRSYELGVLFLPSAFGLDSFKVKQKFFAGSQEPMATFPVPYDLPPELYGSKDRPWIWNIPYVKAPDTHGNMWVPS
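Here, a 5' biotin and 3' phosphotyrosine-FITC DNA oligonucleotide reports Tdp1 activity: intact substrate bridges AlphaScreen beads, while cleavage leaves a 3' phosphate and drops signal. All incubations at room temperature.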
DT40 TDP1 CPT: DT40-hTDP1 cell growth loss with CPT. chicken DT40 Tdp1-/-;hTDP1 cells + 20 nM CPT, ATP luminescence, 48 h. Potency, µM (top dose mostly 46.2 µM), without a hit: top-dose activity change, negative = growth inhibition, most hits filed as inhibitors. 420,000 compounds, 12% hits. AID 686979; also: potency is read from the fitted curve at half-maximal effect; nearly all actives have a fitted effect of over 55% in size
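Cell growth measured by CellTiter-Glo luminescence after a minimum 48 h, 37 C compound exposure with 20 nM CPT in Tdp1-knockout DT40 cells stably expressing hTDP1, seeded 400/well; qHTS titration format.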
IL1B secr inh: inhibitors of inflammasome signaling (IL-1 beta secretion). AID 743279. 360,000 compounds, 4.7% hits. THP-1 LPS/ATP IL-1B secretion, AlphaLISA, 16 h; active compounds read low. activity change, % at 57.5 µM; in the data active = activity change below about -50%; inconclusive = mostly about -30% to -49%
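Secreted IL-1B measured by AlphaLISA bead assay after 16 h compound exposure of THP-1 cells; compounds (final up to 57.5 uM) added 1 h before LPS (250 ng/mL) and ATP (1.25 mM) stimulation; lower signal means less secretion.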
CtBP-E1A blk: CtBP/E1A binding inhibition | AlphaScreen GST-E1A/His-CtBP binding, 1536-well; active compounds read low | activity change, % (concentration not given with the values) | 340,000 compounds, 0.49% hits; in the data active = activity change below about -65%; inconclusive = mostly about -30% to -63%
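Steps: dispense buffer (Tris pH 8.0, NaCl 300 mM, TCEP 1 mM, BSA, Tween 20); add 5X protein mix (GST-E1A, His-CtBP, 125 nM each); pin 23 nL compound; 2 h at 37 °C, dark; add 5X beads (50 ug/mL); 1 h; read.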
DT40 TDP1 no CPT: qHTS for Inhibitors of human tyrosyl-DNA phosphodiesterase 1 (TDP1): qHTS in cells in absence of CPT. DT40 Tdp1-/- hTDP1 cells, no CPT, ATP luminescence, 48 h. Potency, µM (series often up to 46.2 µM), for the others: top-dose activity change, negative = growth inhibition, actives largely listed as inhibitors. 420,000 compounds, 15% hits. AID 686978, 2013; also: potency is read from the fitted curve at half-maximal effect; nearly all actives have a fitted effect of over 55% in size
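DT40 Tdp1-/-;hTDP1 cells, no CPT (DMSO vehicle only), 400 cells/well; compounds pin-transferred; ≥48 hr, 37 °C; CellTiter-Glo 30 min RT dark, luminescence read.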
Active calls of the source: *; ? = inconclusive; · = not tested or not shown; [ ] = another dose, or the depositor's remark. Rows were chosen to be rich in hits. Some 18% of all compounds tested hit in one or more screens of this group. Unless noted, calls follow the shape of the dose curve; as a rule, active = well fitted curve in the direction sought with a large enough effect; inconclusive = small, poorly fitted or top-dose-only effect, or another doubt; inactive = no such curve, though single readings can be large; an effect the other way counts as inactive or inconclusive. % is scaled to controls: 0 for no effect and ±100 for the full control effect.

SMILES	Six1-Eya2 inh	TDP1 block	DT40 TDP1 CPT	IL1B secr inh	CtBP-E1A blk	DT40 TDP1 no CPT
CN1CC(=O)N2[C@H]3c4ccccc4OC[C@@H]3[C@H](c3ccccc3)[C@]2(C)C1=O	1.1	0.1%	-16.0%	24.7	1.6	-11.6%
Cc1ccc(S(=O)(=O)Nc2ccccc2N2CCOCC2)cc1	7.6	2.2%	20.6µM*	64.1	2.1	?
O=Cc1ccccc1OCc1nnsc1Cl	1.9	0.0%	?	56.6	9.4	?
C/C(Cl)=C\Cn1c(NCCCn2ccnc2)nc2c1c(=O)n(C)c(=O)n2C	-7.2	5.2%	-19.7%	8.6	-1.4	?
CCc1nn(CC(=O)N(C)C2CCCCC2)c(=O)c2cc3cc(C)ccc3n12	-0.5	0.2%	?	10.7	3.4	?
CCOC(=O)Nc1cccc(NC(=O)c2ccccc2F)c1	7.8	3.1%	-1.9%	7.7	·	-25.4%
Nc1nnc(CC(=O)N/N=C\c2ccc(-c3cccc(Cl)c3)o2)s1	-13.9	·	10.0%	0.0	-14.5	3.0%
COC(=O)c1c(-c2cccnc2)csc1NC(=O)c1cc(C)on1	-11.2	1.1%	?	-7.1	-17.4	16.4µM*
CC(NC(=O)CCl)c1ccccc1Br (stereo not drawn)	2.6	3.8%	?	-96.3*	-3.6	14.6µM*
CCN1C(=O)/C(=C/N(C(C)=O)c2ccccc2)N(c2ccccc2)C1=S	5.9	7.0%	?	?	-0.4	?
COc1ccc(CN(CC2CCC(C(=O)O)CC2)C(=S)Nc2cc(Cl)ccc2OC)cc1 (stereo not drawn)	7.2	2.7%	-5.3%	13.8	-3.1	1.9%
COc1cccc(CNC(=O)C(Cc2ccccc2)n2cccc2)c1 (stereo not drawn)	-2.8	8.0%	?	?	-0.6	?
Cc1ccc(N(CC(=O)Nc2ccccc2C(=O)N2CCOCC2)S(C)(=O)=O)cc1	6.7	-3.3%	0.5%	0.7	7.4	-0.2%
CC(=O)c1ccc(S(=O)(=O)NC2CC(=O)N(c3ccc(C)c(C)c3)C2)cc1 (stereo not drawn)	-3.2	·	14.6µM*	6.2	7.6	14.6µM*
CC=C(/C(=C/C)c1ccc(O)cc1)c1ccc(O)cc1	·	10.0%[56.1 µM]	·	·	·	·
CCOc1ccc(S(=O)(=O)N2CCN(C(=S)NCc3ccccc3)CC2)cc1	-9.6	5.7%	20.6µM*	32.9	·	?
CC(C(=O)N1CCCCC1)N(C)CC(=O)Nc1ccc(Cl)cc1 (stereo not drawn)	-6.2	-0.6%	?	10.9	·	16.4µM*
O=C(CSc1nc2ccccc2c(=O)n1-c1ccc(F)cc1)Nc1ccc(Cl)c(S(=O)(=O)N2CCOCC2)c1	-0.4	0.0%	?	-0.9	5.3	16.4µM*
COc1cccc(-c2cc(C(=O)N3CCN(C(c4ccccc4)c4ccccc4)CC3)no2)c1	-10.7	1.9%	20.6µM*	-8.9	-14.7	25.9µM*
CCc1ccccc1OCCCOc1ccc(OC)cc1	79.4	0.0%	1.1%	41.0	49.3	-0.2%
COc1ccccc1-c1nnc(SCC(=O)Nc2ccccc2F)o1	·	-3.6%	20.6µM*	·	·	20.6µM*
Cc1ccccc1N1C(=O)CC(N2CCC(C(N)=O)CC2)C1=O (stereo not drawn)	-1.3	2.3%	?	1.7	-15.3	?
Nc1c(C(=O)Nc2ccc(Cl)cc2)sc2nc(N3CCOCC3)c3c(c12)CCCC3	-4.3	2.2%	?	0.3	·	14.6µM*
C#CCOCCOCCOCCNc1nc(N2CCN(C(=O)[C@H]([C@@H](C)CC)n3cc([C@@H](N)CC(C)C)nn3)CC2)nc(N2CCN(C(=O)[C@H](Cc3cc4ccccc4[nH]3)n3cc([C@@H](N)Cc4ccc(O)cc4)nn3)CC2)n1	-27.2	7.7%	?	-56.5*	-17.4	?
C=C1C=C(C(F)F)n2ncc(C(=O)N3CCN(c4ccccc4)CC3)c2N1	·	·	11.2µM*	·	·	?
SMILES	Six1-Eya2 inh	TDP1 block	DT40 TDP1 CPT	IL1B secr inh	CtBP-E1A blk	DT40 TDP1 no CPT
Cc1cc(C(=O)N/N=C/c2cc(Br)ccc2OC(=O)c2ccccc2)n[nH]1	?	-7.9%	7.31µM*	165.6	-67.0*	6.51µM*
CCOC(=O)N1CCC(NC(=O)c2cc3c(=O)n(C)c4ccccc4c3n2C)CC1	-0.1	7.9%	20.6µM*	-5.4	6.0	?
CCOC(=O)[C@]12CCCC=C1N(Cc1cccc3ccccc13)C(=O)[C@H](CC(=O)NCc1ccccc1)C2	-14.9	·	?	-26.9	-1.9	23.1µM*
CC(=O)c1c(N2CCN(CCO)CC2)nc(=S)n(-c2ccccc2)c1C	-2.0	-2.7%	-2.7%	0.0	-2.9	13.8%
COc1ccc(Cn2c(=O)n(-c3ccc(OC)cc3)c(=O)c3c2c2cc(OC)ccc2n3C)cc1	·	-0.9%	-16.5%	·	·	-27.3%
Clc1ccc(OCc2cn3ccccc3n2)c2ncccc12	-18.4	8.6%	14.6µM*	-61.0*	-18.7	16.4µM*
CCc1ccc(N2C(=O)C3C4C=CC(CC4)C3C2=O)cc1 (stereo not drawn)	3.5	·	?	26.3	·	?
CCOC(=O)C1CCN(Cc2cnc(Oc3ccc(C(C)(C)C)cc3)s2)CC1	-2.8	-2.0%	?	47.4	3.2	20.6µM*
Cc1ccc(C(=O)Nc2ccc(N3CCN(C(=O)c4ccco4)CC3)cc2)cc1	-0.6	0.0%	-0.8%	-18.2	2.9	-28.7%
NC(=S)N/N=C/c1cccc(/C=N/NC(N)=S)c1	-17.0	1.2%	-9.4%	-99.7*	-13.9	-24.0%
CC(C)C(N)c1csc(Nc2ccc(C(=O)N(C)Cc3ccccc3)cn2)n1 (stereo not drawn)	?	·	?	0.0	?	?
COc1ccc(C(=O)NNC(=O)CSc2nnc(C)n2C)cc1	-6.6	·	-8.4%	19.2	6.7	-2.8%
COc1cc(CNc2ccccc2SC)cc(OC)c1OC	-7.8	8.8%	20.6µM*	-2.4	-23.9	20.6µM*
CN(Cc1ccco1)c1nc(-c2ccoc2)nc2ccccc12	·	·	?	·	·	-24.7%
Cc1nc(N2CCN(C)CC2)c2c(C)c(C(=O)Nc3ccc(F)cc3)sc2n1	0.0	0.0%	?	-78.4*	-1.1	?
COc1cc(C2C3=C(COC3=O)Oc3cc4c(cc32)OCO4)ccc1OC(C)=O (stereo not drawn)	-5.5	·	1.64µM*	21.7	-1.3	1.84µM*
Cc1ccc(S(=O)(=O)CCc2nc3ccccc3[nH]2)cc1C	11.2	2.7%	14.8%	-14.7	0.0	0.8%
